Here are results for 40 compounds from PubChem BioAssay (NCI).

This is part of a sample that, as a whole, favours compounds with a hit. Of some 79,000 tested, about 15% had one in any assay. Active and inactive are the calls of the source. Cut-off read from the data, not from the text of the source: active = growth inhibition above about 70%; inactive = the rest.

The first test can be described thus: NCI Yeast Anticancer Drug Screen. Data for the sgs1 mgt1 strain (AID 161).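 Note: 0% = growth of cultures given vehicle only.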 Conditions: S. cerevisiae sgs1 mgt1 strain, at 50.0 µM, hits give high values. Summed up:
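Compounds are added to genetically altered yeast, and growth is compared with cultures given vehicle alone to give percent inhibition.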
For the compound `O=C1SCC(O)=C1/C=N/Nc1nc2ccccc2o1`, the growth inhibition was 27.1% (inactive).
Same read-out and setting: the value for `CC(=O)OCC1OC(n2nc(C#N)c(C#N)n2)C(OC(C)=O)C1OC(C)=O` (centres undefined) was 3.15% (inactive); that for `C/C=C/C=C1/OC(C)=C(C(=O)OCC)C1=O` was 6.55% (inactive).
The same measure, in the same setting: the value for `CCN(CC)CC#CCCCN(CC)CC` was -27.9% (inactive).
On the same count and under the same terms, then `CCOC(=O)/C(C#N)=C(O)\C(=C\c1ccc(Cl)cc1)NC(=O)c1ccc(NC(C)=O)cc1`, with -17.4% (inactive); and `CCC1(C)N=C(N)Nc2nc3ccccc3n21` (centres undefined), with -7.65% (inactive); and `CCNC(=O)c1csnn1`, with -5.95% (inactive).
For `C[N+]1(CCC[N+]2(C)CCC3(CCCCC3)CC2)CCOCC1`, the growth inhibition is 11.2% (inactive).
On the same count and under the same terms, then `Cc1ccc2c(c1)CCC(=O)O2`, with -1.75% (inactive); and `Nc1nc(=O)n(CCCCCCc2ccccc2)cc1-c1ccc(Cl)c(Cl)c1`, with 8% (inactive); and `COc1ccc2c(c1)C1(C)CCC(=O)C(C)=C1CC2` (centres undefined), with 22.9% (inactive).
Same read-out and setting: then `CCCCCCCCCCCCOC1OC(COC(C)=O)C(OC(C)=O)C(OC(C)=O)C1OC(C)=O` (centres undefined) (tested in a mixture with another compound), with -15.6% (inactive); and `c1ccc(C(=C2CCC2)c2c3ccccc3cc3ccccc23)cc1`, with -7% (inactive).
For the compound `COc1cccc(-c2nsc(=O)o2)c1`, the growth inhibition was 24.3% (inactive).
Same read-out and setting: then `CC1C(c2ccccc2)OC(c2ccccc2)N1C` (centres undefined), with 21.4% (inactive); and `O=C(NO)Oc1cccc2ccccc12`, with 0.25% (inactive); and `c1ccc2c(c1)CSc1ccccc1-2`, with -6.4% (inactive).
On the same count and under the same terms, the value for `CN(C)N=Nc1ccccc1` was 0% (inactive); that for `Cc1cccc(-c2cccc(C)c2C)c1C` was -1.35% (inactive); that for `COc1ccc(-c2coc3cc(O)cc(O)c3c2=O)cc1` was 59.4% (inactive).
In the case of `COc1cc(Nc2cnc3ccc(C(F)(F)F)cc3n2)cc(OC)c1OC`, the growth inhibition is 1.15% (inactive).
The same measure, in the same setting: then `O=C(O)c1[nH]ncc1[N+](=O)[O-]`, with -5.05% (inactive).

Another test in a line: NCI Yeast Anticancer Drug Screen. Data for the cln2 rad14 strain (AID 165).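 Note: 0% = growth equal to vehicle treated cultures.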 Conditions: S. cerevisiae cln2 rad14 strain, at 50.0 µM, hits give high values. Summed up:
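Yeast carrying cln2 and rad14 alterations (cell cycle control and DNA damage repair) were exposed to compounds. Growth inhibition was measured against vehicle-treated controls.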
In the case of `CC(C)C1OCC(CO)([N+](=O)[O-])CO1` (centres undefined), the growth inhibition is -54.5% (inactive).
The same measure, in the same setting: then `CSc1nc(C)c2c(n1)N(c1ccc(Cl)cc1)CC2`, with -35.3% (inactive).
The same measure, in the same setting: the value for `CCc1cccc(CC)c1NC(=O)/C=C/C(=O)O` was -46.6% (inactive).
In the case of `CCn1c(S)c(N=NC(=S)c2ccc3ccccc3n2)c2ccccc21`, the growth inhibition was 23.4% (inactive).
The same measure, in the same setting: then `O=C(O)CNC(=O)NC(Cc1ccccc1)C(=O)O` (centres undefined), with 71.5% (active).
As to `OC/C(I)=C(I)\C(I)=C(\I)CO`, the growth inhibition is 99.4% (active).
The same measure, in the same setting: the value for `CC(=O)C(N)=NCc1ccccc1` was 4.6% (inactive); that for `Cc1cc2ccccc2nc1-c1ccncc1` was -44.6% (inactive).
`CC(C)(C)C1=NC(S)NC(CCC(=O)Nc2ccccc2[N+](=O)[O-])=C1` (centres undefined): the growth inhibition is 14.2% (inactive).
On the same count and under the same terms, the value for `COc1ccc2cc(C(=O)c3ccccc3)c(=O)oc2c1` was 11.1% (inactive).
`CCCCCCC1=CCCC1=O`: the growth inhibition is -3.6% (inactive).
On to `N#Cc1cccc(O)c1`, for which the growth inhibition was 20.1% (inactive).
Still for that read-out and setting: the value for `O=C(c1nc2ccccc2[nH]c1=O)C(O)c1ccccc1` (centres undefined) was 17.4% (inactive); that for `O=c1[nH]c2cc([N+](=O)[O-])ccc2nc1/C(=N/Nc1ccccc1)C(O)c1ccco1` (centres undefined) was 16.2% (inactive).
Same read-out and setting: the value for `CSc1ccc(OC(=O)Nc2ccc(Cl)c(Cl)c2)cc1C` was 95% (active); that for `Cc1cc(O)c(C(C)C)cc1NC(=S)Nc1ccc(S(=O)(=O)c2ccc(NC(=S)Nc3cc(C(C)C)c(O)cc3C)cc2)cc1` was 17.9% (inactive); that for `CC1=C/C(=N\O)C(C(O)(C(F)(F)F)C(F)(F)F)C(C)(C)C1` (centres undefined) was -12.5% (inactive).
On the same count and under the same terms, the value for `COc1cc2c(cc1OC)C(O)C(O)(CO)C(C(=O)O)C2c1cc(OC)c(OC)c(OC)c1` (centres undefined) was 18.2% (inactive); that for `O=C1SCC(O)=C1/C=N/Nc1nc2ccccc2o1` was 31.7% (inactive).
On to `CC(=O)OCC1OC(n2nc(C#N)c(C#N)n2)C(OC(C)=O)C1OC(C)=O` (centres undefined), for which the growth inhibition is 8.05% (inactive).
Still for that read-out and setting: the value for `C/C=C/C=C1/OC(C)=C(C(=O)OCC)C1=O` was 11.4% (inactive); that for `CCN(CC)CC#CCCCN(CC)CC` was 1.75% (inactive).
Same read-out and setting: then `CCOC(=O)/C(C#N)=C(O)\C(=C\c1ccc(Cl)cc1)NC(=O)c1ccc(NC(C)=O)cc1`, with 9.2% (inactive).
On the same count and under the same terms, the value for `CCC1(C)N=C(N)Nc2nc3ccccc3n21` (centres undefined) was -28.6% (inactive); that for `CCNC(=O)c1csnn1` was 12.5% (inactive).
Take `C[N+]1(CCC[N+]2(C)CCC3(CCCCC3)CC2)CCOCC1`: the growth inhibition was -4.8% (inactive).
The same measure, in the same setting: the value for `Cc1ccc2c(c1)CCC(=O)O2` was -17.2% (inactive).
